Test results: the supplement of paper PMC10849652
About 7,900 targets were measured; listed, in parts, are those with a hit and a random draw of the rest. About 0.6% of all pairs of compound and target were hits. Unmarked numbers belong to inactive results.

Experiments:
Experiment in all cases: log2 fold change, soluble protein after heating vs DMSO (PISA); higher = thermal stabilisation; K562 cells, 10 uM, 30 min; active = over 0.2 and 3.5 SD of the protein, either way, in both replicates (recomputed)
[1] = compound: CC[C@@H]1C(=O)N(C)c2cnc(Nc3ccc(C(=O)NC4CCN(C)CC4)cc3OC)nc2N1C1CCCC1
Outline: (§1)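 Aliquots of K562 cells (2×10^6 cells/mL) treated with 10 μM compound for 30 min were heated for 3 min over 48°C-58°C. After pooling and extraction in PBS with 0.5% NP-40 at 4°C, soluble protein from a 21,000xg, 90 min spin was quantified by TMTpro 16plex LC-MS/MS with channel sums equalised. Thermal stability is expressed against control samples, from duplicates, as a log2 fold change.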

volasertib = compound: CC[C@@H]1C(=O)N(C)c2cnc(Nc3ccc(C(=O)N[C@H]4CC[C@H](N5CCN(CC6CC6)CC5)CC4)cc3OC)nc2N1C(C)C [volasertib]
Outline: as §1

[2] = compound: CC[C@H](C)N1C=C(C2=C(C=C(C=C21)C3=CN=C(C=C3)N4CCNCC4)C(=O)NCC5=C(C=C(NC5=O)C)C)C
Outline: as §1

epoxomicin = compound: CC[C@H](C)[C@@H](C(=O)N[C@@H]([C@@H](C)O)C(=O)N[C@@H](CC(C)C)C(=O)[C@]1(CO1)C)NC(=O)[C@H]([C@@H](C)CC)N(C)C(=O)C [epoxomicin]
Outline: as §1

[3] = compound: CCn1c(C(=O)N(C2CC2)C2CC2)cc2c3c(ncn3C)c(Nc3cc(C)n(C)n3)nc21
Outline: as §1

[4] = compound: CCn1cc(-c2ccnc3[nH]c(-c4cccc(CN(C)C)c4)cc23)c(-c2ccc(NC(=O)N(C)C)cc2)n1
Outline: as §1

[5] = compound: CN(C)CC(=O)Nc1ccc2[nH]c(=O)c3ccccc3c2c1
Outline: as §1

rosiglitazone = compound: CN(CCOC1=CC=C(C=C1)C[C@H]2C(=O)NC(=O)S2)C3=CC=CC=N3 (racemic) [rosiglitazone]
Outline: as §1

[6] = compound: CN1C2=C(C3=C1C(=O)N(N=C3)CC4=CC(=CC=C4)N)SC(=C2)S(=O)C
Outline: as §1

[7] = compound: CN1CCC(CNc2ccc3ncc(-c4cccc(OC(F)(F)F)c4)n3n2)CC1
Outline: as §1

saracatinib = compound: CN1CCN(CCOc2cc(OC3CCOCC3)c3c(Nc4c(Cl)ccc5c4OCO5)ncnc3c2)CC1 [saracatinib]
Outline: as §1

sotrastaurin = compound: CN1CCN(c2nc(C3=C(c4c[nH]c5ccccc45)C(=O)NC3=O)c3ccccc3n2)CC1 [sotrastaurin]
Outline: as §1

alvocidib = compound: CN1CC[C@H](c2c(O)cc(O)c3c(=O)cc(-c4ccccc4Cl)oc23)[C@H](O)C1 [alvocidib]
Outline: as §1

Tubastatin A = compound: CN1CCc2c(c3ccccc3n2Cc2ccc(C(=O)NO)cc2)C1 [Tubastatin A]
Outline: as §1

[8] = compound: CNC(=O)C1=CC=CC=C1NC2=NC(=NC=C2Cl)NC3=C(C=C(C=C3)N4CCOCC4)OC
Outline: as §1

defactinib = compound: CNC(=O)c1ccc(Nc2ncc(C(F)(F)F)c(NCc3nccnc3N(C)S(C)(=O)=O)n2)cc1 [defactinib]
Outline: as §1

rucaparib = compound: CNCc1ccc(-c2[nH]c3cc(F)cc4c3c2CCNC4=O)cc1 [rucaparib]
Outline: as §1

[9] = compound: CNc1nc(-c2ccc3c(N)n[nH]c3c2)cc(N2C[C@@H](C(=O)NC3CCCCC3)CC[C@H]2C)n1
Outline: as §1

encorafenib = compound: COC(=O)N[C@@H](C)CNc1nccc(-c2cn(C(C)C)nc2-c2cc(Cl)cc(NS(C)(=O)=O)c2F)n1 [encorafenib]
Outline: as §1

[10] = compound: COC(=O)[C@H](CCSC)NC(=O)C1=C(C=C(C=C1)NC[C@H](CS)N)C2=CC=CC=C2
Outline: as §1

UniProt Q9BZI7, sequence (Q9BZI7 whole entry, looked up): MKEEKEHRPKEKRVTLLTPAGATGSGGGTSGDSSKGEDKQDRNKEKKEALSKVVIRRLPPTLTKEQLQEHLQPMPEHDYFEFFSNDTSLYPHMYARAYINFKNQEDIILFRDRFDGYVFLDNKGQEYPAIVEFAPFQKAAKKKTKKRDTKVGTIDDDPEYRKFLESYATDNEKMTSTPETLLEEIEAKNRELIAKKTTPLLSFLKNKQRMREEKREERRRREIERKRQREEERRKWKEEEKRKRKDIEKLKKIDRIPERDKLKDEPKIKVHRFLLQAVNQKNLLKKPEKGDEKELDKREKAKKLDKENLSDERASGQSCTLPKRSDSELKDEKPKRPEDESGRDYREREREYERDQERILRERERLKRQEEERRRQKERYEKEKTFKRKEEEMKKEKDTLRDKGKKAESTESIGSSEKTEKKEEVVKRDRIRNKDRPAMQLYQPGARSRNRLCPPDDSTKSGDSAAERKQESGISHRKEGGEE
UniProt O00220, sequence (O00220 whole entry, looked up): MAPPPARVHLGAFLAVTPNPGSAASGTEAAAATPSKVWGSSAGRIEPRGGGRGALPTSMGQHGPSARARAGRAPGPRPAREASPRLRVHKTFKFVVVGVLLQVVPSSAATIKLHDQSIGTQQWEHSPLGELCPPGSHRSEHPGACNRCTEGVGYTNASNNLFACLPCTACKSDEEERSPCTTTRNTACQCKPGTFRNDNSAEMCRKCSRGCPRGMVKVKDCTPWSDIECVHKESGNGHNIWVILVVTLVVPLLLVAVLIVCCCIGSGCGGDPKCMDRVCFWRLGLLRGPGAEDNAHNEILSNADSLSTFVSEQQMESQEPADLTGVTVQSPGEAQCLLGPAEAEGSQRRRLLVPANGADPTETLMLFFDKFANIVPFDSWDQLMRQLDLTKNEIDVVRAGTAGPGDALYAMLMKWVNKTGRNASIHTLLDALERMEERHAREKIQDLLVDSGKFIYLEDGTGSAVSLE
UniProt Q9NUM4, sequence (Q9NUM4 whole entry, looked up): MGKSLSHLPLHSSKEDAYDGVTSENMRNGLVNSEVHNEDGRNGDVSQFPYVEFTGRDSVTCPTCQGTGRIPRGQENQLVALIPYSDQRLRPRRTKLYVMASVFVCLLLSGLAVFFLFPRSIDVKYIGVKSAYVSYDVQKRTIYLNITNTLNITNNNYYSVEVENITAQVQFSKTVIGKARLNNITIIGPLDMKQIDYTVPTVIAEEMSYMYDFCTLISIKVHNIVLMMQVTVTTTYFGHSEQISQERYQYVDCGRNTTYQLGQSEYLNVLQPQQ
UniProt Q8N4H5, sequence (Q8N4H5 whole entry, looked up): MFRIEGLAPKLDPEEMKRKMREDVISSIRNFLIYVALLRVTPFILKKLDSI
UniProt Q93009, sequence (Q93009 whole entry, looked up): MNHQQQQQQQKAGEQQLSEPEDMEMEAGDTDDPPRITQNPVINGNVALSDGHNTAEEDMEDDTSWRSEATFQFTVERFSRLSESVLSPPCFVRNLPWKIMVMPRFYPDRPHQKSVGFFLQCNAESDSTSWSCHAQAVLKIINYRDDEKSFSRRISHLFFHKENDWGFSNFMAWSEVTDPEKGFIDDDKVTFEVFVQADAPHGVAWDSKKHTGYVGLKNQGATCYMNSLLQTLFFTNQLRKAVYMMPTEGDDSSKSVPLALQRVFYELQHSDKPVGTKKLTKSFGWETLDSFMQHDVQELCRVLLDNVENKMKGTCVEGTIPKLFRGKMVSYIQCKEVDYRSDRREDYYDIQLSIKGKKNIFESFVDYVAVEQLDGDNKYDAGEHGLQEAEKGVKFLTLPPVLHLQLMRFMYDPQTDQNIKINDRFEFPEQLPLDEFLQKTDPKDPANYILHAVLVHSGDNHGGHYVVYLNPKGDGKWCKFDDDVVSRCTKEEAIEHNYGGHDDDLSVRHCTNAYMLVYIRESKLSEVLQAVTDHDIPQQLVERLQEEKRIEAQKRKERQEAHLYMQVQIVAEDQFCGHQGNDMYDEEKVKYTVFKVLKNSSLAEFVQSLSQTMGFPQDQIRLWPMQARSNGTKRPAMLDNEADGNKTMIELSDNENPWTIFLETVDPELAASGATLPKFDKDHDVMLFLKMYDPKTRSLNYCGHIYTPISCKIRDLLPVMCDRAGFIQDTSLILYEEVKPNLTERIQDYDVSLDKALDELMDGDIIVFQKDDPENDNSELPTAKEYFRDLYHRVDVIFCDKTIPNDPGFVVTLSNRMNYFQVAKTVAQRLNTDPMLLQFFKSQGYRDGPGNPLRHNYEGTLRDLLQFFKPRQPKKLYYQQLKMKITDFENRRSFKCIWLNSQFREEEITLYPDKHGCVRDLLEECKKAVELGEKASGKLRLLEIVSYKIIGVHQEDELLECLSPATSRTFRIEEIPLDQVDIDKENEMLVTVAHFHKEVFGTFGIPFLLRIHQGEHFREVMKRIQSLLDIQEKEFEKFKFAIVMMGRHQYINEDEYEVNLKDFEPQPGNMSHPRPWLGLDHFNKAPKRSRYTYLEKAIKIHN
UniProt O14980, sequence (O14980 whole entry, looked up): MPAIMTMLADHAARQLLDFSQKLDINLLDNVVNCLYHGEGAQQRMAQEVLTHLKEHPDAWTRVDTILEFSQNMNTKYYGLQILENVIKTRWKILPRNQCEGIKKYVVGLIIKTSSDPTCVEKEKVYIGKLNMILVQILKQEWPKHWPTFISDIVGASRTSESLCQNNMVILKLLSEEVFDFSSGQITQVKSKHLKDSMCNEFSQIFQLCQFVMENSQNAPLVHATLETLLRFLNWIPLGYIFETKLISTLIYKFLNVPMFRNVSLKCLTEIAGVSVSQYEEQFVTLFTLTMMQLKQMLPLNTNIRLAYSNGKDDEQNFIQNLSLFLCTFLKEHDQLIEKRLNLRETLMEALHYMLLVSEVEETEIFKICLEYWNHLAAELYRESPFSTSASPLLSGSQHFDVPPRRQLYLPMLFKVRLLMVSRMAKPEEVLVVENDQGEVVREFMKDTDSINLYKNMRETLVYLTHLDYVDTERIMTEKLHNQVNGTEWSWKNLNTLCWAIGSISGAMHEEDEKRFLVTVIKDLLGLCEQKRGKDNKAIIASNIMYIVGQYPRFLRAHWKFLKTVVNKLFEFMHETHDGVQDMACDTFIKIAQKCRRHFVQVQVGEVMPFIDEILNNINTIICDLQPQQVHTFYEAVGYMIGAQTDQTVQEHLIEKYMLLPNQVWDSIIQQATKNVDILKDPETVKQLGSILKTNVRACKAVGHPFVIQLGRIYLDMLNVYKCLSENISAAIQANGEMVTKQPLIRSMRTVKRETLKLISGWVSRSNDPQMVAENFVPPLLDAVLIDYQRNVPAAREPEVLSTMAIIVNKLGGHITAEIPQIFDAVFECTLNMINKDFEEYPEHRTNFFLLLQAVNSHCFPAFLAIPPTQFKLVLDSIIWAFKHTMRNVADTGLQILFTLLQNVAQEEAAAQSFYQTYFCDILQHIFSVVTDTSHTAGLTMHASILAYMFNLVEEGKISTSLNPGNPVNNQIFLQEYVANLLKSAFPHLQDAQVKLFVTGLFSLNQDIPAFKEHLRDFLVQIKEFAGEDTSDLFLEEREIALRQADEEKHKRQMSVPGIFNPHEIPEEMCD
UniProt O43592, sequence (O43592 whole entry, looked up): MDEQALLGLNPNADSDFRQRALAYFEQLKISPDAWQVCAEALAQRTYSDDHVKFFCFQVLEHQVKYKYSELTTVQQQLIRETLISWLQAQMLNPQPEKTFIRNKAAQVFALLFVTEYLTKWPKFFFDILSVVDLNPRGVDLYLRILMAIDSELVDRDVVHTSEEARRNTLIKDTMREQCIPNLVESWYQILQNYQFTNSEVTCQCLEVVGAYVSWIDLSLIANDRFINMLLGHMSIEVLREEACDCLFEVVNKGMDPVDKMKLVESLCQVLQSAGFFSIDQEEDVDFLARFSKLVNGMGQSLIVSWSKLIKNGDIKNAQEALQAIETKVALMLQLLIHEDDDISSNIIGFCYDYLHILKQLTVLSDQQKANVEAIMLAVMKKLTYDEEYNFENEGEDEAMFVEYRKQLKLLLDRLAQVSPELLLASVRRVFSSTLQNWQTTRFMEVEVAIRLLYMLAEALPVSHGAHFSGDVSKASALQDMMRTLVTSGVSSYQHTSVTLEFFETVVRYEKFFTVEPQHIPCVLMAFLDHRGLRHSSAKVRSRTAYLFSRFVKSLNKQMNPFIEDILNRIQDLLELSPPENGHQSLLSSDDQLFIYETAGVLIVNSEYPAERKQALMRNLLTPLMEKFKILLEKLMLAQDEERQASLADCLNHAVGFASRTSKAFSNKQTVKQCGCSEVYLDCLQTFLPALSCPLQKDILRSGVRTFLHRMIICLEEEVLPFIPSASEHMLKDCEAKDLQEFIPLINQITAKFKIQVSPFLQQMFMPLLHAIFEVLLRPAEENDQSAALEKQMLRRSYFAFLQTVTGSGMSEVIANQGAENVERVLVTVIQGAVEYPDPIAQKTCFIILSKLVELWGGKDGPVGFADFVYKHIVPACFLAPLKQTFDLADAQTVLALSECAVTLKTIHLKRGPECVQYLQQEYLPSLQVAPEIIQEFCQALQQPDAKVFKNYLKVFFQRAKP
UniProt Q5U3C3, sequence (Q5U3C3 whole entry, looked up): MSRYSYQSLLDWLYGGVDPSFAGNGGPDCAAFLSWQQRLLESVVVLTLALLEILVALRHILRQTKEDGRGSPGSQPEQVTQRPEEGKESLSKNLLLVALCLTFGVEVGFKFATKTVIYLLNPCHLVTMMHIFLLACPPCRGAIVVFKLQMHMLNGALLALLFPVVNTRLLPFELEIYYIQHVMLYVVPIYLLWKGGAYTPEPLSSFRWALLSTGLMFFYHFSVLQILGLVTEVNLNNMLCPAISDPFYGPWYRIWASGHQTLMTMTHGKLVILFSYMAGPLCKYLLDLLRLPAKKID
UniProt Q9Y385, sequence (Q9Y385 whole entry, looked up): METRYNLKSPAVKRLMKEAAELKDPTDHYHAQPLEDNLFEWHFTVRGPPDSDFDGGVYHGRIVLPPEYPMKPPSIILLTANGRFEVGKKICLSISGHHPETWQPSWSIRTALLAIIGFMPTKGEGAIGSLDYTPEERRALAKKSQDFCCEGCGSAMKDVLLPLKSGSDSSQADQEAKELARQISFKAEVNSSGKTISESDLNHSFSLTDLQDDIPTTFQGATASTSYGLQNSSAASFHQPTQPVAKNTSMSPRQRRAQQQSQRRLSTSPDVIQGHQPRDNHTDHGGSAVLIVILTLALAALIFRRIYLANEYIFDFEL

Row | Target | log2 fold change [1] | log2 fold change (volasertib) | log2 fold change [2] | log2 fold change (epoxomicin) | log2 fold change [3] | log2 fold change [4] | log2 fold change [5] | log2 fold change (rosiglitazone) | log2 fold change [6] | log2 fold change [7] | log2 fold change (saracatinib) | log2 fold change (sotrastaurin) | log2 fold change (alvocidib) | log2 fold change (Tubastatin A) | log2 fold change [8] | log2 fold change (defactinib) | log2 fold change (rucaparib) | log2 fold change [9] | log2 fold change (encorafenib) | log2 fold change [10]
1 | TPR (UniProt P12270) | 0.095 | -0.034 | -0.018 | 0 | 0.055 | 0.067 | -0.03 | -0.02 | -0.005 | 0.297 (active) | 0.152 | -0.147 | -0.012 | -0.035 | 0.239 | 0.005 | -0.043 | -0.112 | -0.047 | 0.023
2 | TYW1 (UniProt Q9NV66) | -0.02 | -0.341 (active) | 0.052 | 0.03 | -0.009 | -0.002 | 0.031 | 0.036 | 0.014 | 0.088 | 0.089 | -0.059 | -0.064 | -0.033 | 0.031 | -0.055 | 0.052 | -0.061 | 0.028 | -0.059
3 | TMEM106B (UniProt Q9NUM4) | 0.025 | -0.032 | -0.05 | -0.11 | -0.026 | -0.007 | -0.05 | 0.022 | 0.012 | -0.13 | 0.123 | 0.027 | 0.02 | -0.121 | -0.037 | 0.021 | -0.007 | -0.145 | -0.037 | -0.059
4 | USO1 isoform 2 (UniProt O60763) | -0.108 | -0.254 (active) | 0.025 | 0.043 | 0.001 | -0.018 | 0.015 | 0.044 | -0.059 | -0.111 | 0.076 | -0.028 | -0.012 | -0.026 | 0.029 | -0.034 | -0.019 | 0.03 | 0.022 | -0.003
5 | XPOT (UniProt O43592) | -0.363 (active) | -0.855 (active) | 0.04 | -0.033 | 0 | 0.021 | 0.058 | 0.059 | -0.028 | -0.16 | 0.017 | -0.102 | -0.023 | 0.026 | 0.076 | -0.022 | 0.005 | -0.116 | 0.076 | -0.044
6 | USP7 (UniProt Q93009) | -0.045 | -0.215 | 0.101 | 0.02 | -0.12 | -0.164 | 0.097 | 0.116 | -0.005 | -0.351 (active) | -0.087 | -0.083 | -0.147 | 0.023 | -0.106 | -0.104 | 0.03 | 0.152 | 0.057 | -0.06
7 | VARS2, A0A0G2JL52 | -0.024 | 0.001 | 0.08 | 0.011 | 0.006 | -0.013 | 0.007 | 0.03 | -0.016 | -0.126 | 0.007 | -0.019 | -0.005 | -0.026 | -0.019 | -0.005 | 0.02 | 0.012 | -0.004 | -0.041
8 | UPF3B (UniProt Q9BZI7) | 0.146 | 0.333 | 0.059 | -0.388 | 0.084 | 0.271 | -0.1 | -0.094 | 0.28 | 0.341 | -0.099 | 0.002 | 0.423 | 0.114 | 0.045 | 0.413 | 0.286 | 0.035 | 0.108 | 0.007
9 | TXNIP (UniProt Q9H3M7) | 0.112 | 0.021 | 0.053 | 0.054 | 0.212 | -0.066 | -0.026 | 0.036 | -0.07 | -0.793 (active) | -0.074 | 0 | -0.307 | 0.06 | 0.179 | -0.085 | -0.026 | 0.243 | 0.01 | 0.07
10 | WASHC5 (UniProt Q12768) | -0.109 | -0.268 | 0.09 | 0.049 | -0.061 | 0.035 | 0.045 | 0.008 | -0.006 | -0.114 | 0.007 | -0.02 | -0.042 | 0.047 | 0.062 | -0.032 | 0.045 | -0.009 | 0.033 | -0.033
11 | TOMM5 isoform 2 (UniProt Q8N4H5) | -0.003 | -0.032 | -0.049 | 0.538 (active) | 0.05 | 0.039 | -0.046 | -0.017 | 0.041 | 0.116 | -0.033 | 0.064 | 0.012 | 0.027 | 0.059 | 0.01 | -0.033 | -0.031 | -0.036 | 0.049
12 | TNFRSF10A (UniProt O00220) | 0.046 | 0.001 | -0.02 | -0.047 | -0.037 | -0.104 | -0.123 | -0.053 | -0.02 | -0.007 | -0.038 | -0.012 | 0.02 | 0.04 | -0.052 | 0.039 | 0.017 | 0.02 | 0.031 | 0.056
13 | XPO1 (UniProt O14980) | -0.175 | -0.546 (active) | 0.085 | 0.023 | -0.049 | -0.13 | 0.058 | 0.077 | -0.033 | -0.343 (active) | 0.003 | -0.088 | -0.096 | 0.001 | -0.028 | -0.093 | -0.012 | 0.02 | 0.094 | -0.041
14 | UGDH (UniProt O60701) | -0.041 | -0.128 | 0.11 | 0.064 | -0.076 | 0.031 | 0.05 | -0.034 | -0.113 | -0.106 | -0.036 | -0.284 (active) | -0.273 | 0.004 | -0.085 | -0.209 | -0.089 | 0.074 | 0.087 | -0.038
15 | TMEM164 (UniProt Q5U3C3) | -0.01 | -0.145 | -0.01 | 0.082 | 0.045 | -0.053 | 0.07 | 0.135 | -0.001 | -0.021 | -0.13 | 0.197 | 0.025 | 0.012 | 0.033 | 0.06 | -0.233 | 0.061 | 0.211 | -0.003
16 | UBE2J1 (UniProt Q9Y385) | -0.073 | -0.165 | 0.07 | 0.248 | -0.024 | 0.014 | 0.01 | 0.003 | -0.083 | -0.006 | 0.019 | -0.016 | -0.073 | 0.26 | -0.046 | -0.133 | 0.048 | 0.204 | 0.001 | 0.035
